# Compound activity from PubChem.
# RORgamma inh – qHTS for inhibitors of ROR gamma transcriptional activity; Drosophila S2 Gal4-RORgamma UAS-luciferase reporter, 20 h; 310,000 tested, 5.4% active; Potency, µM (top dose mostly 53.6 µM), inactives show at the highest dose activity change, negative = inhibition, most hits filed as inhibitors; Nuclear receptor ROR-gamma (Mus musculus), P51450; further: potency means the concentration at half of the fitted maximal effect; nearly all actives have a fitted effect of over 60% in size
# Target sequence (P51450 whole entry, looked up, the tested form may be a part): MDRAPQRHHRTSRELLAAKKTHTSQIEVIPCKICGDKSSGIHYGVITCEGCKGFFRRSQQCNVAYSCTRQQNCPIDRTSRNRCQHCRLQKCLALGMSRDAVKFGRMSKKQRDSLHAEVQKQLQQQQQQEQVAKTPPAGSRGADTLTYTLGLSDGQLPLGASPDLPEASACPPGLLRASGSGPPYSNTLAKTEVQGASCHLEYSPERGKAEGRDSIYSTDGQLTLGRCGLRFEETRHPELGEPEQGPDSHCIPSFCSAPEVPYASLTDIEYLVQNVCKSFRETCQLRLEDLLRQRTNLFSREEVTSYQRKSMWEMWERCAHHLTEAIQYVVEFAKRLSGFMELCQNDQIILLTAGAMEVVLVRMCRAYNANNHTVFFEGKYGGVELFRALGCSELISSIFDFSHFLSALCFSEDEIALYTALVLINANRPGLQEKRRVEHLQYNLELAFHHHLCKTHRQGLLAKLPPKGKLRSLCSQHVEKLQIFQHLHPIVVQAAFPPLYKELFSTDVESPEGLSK
#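 ROR gamma transcriptional activity was tracked as Gal4-UAS luciferase output in stably transfected Drosophila Schneider cells, with compound added 1 hr before 700 uM copper sulfate induction and a 20 hr ambient-temperature incubation.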
# LDHA inh – qHTS assay for inhibitors of human lactate dehydrogenase. L-lactate dehydrogenase A chain (Homo sapiens), P00338. AID 1347041, 2019. activity change, % (values are at about 110 or 230 µM). 480,000 tested, 0.15% active. purified LDHA, NADH/diaphorase-resazurin fluorescence; stronger effect = lower value; in the data active means activity change below about -30%; inconclusive means mostly about -25% to -30%;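 further: plate controls were DMSO wells for no effect and wells without enzyme for full effect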
#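 Human LDH5 at 2 nM final in Tris HCl pH 7.4 with 0.06 mM NADH and 0.2 mM pyruvate, reacted 5 minutes at room temperature. Remaining NADH coupled via diaphorase/resazurin; resorufin fluorescence read at 0 and 20 minutes, normalized to enzyme-free and DMSO wells.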
# TDP1 cell CPT – qHTS for Inhibitors of human tyrosyl-DNA phosphodiesterase 1 (TDP1): qHTS in cells in presence of CPT. chicken DT40 Tdp1-/-;hTDP1 cells + 20 nM CPT, ATP luminescence, 48 h. Potency, µM (series often up to 46.2 µM), for the others: top-dose activity change, negative = growth inhibition, hits mostly inhibitors. 420,000 tested, 12% active; further: potency means the concentration at half of the fitted maximal effect; nearly all actives have a fitted effect of over 55% in size
#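 Chicken DT40 Tdp1-/- cells complemented with human TDP1, 400 cells/well, exposed to compounds plus 20 nM camptothecin for at least 48 h at 37 C; viability read as ATP content by CellTiter-Glo luminescence.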
# TDP1 cell noCPT – qHTS for Inhibitors of human tyrosyl-DNA phosphodiesterase 1 (TDP1): qHTS in cells in absence of CPT; 420,000 tested, 15% active; DT40 Tdp1-/- hTDP1 cells, no CPT, ATP luminescence, 48 h; AID 686978, 2013; Potency, µM (doses to about 46.2 µM), without a hit: at the highest dose activity change, negative = growth inhibition, hits mostly inhibitors; further: potency means the concentration at half of the fitted maximal effect; nearly all actives have a fitted effect of over 55% in size
#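 Seeded 400 DT40-hTDP1 cells/well (vehicle DMSO, no 20 nM CPT); pinned compounds; ≥48 hr at 37 °C; CellTiter-Glo luminescence as viability measure.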
# Gal4-VP16 FLuc – VP16 counterscreen qHTS for inhibitors of ROR gamma transcriptional activity; Drosophila S2 Gal4-VP16 UAS-luciferase, luminescence, 20 h; Potency, µM (top dose mostly 53.6 µM), without a hit: at the top dose activity, negative = inhibition, actives largely listed as inhibitors; 310,000 tested, 3.5% active; AID 2546, 2010;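 further: Gal4-VP16 expression switched on by copper sulfate through the metallothionein promoter; potency means the concentration at half of the fitted maximal effect; nearly all actives have a fitted effect of over 50% in size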
# IL-1B inflam inh – qHTS for Inhibitors of Inflammasome Signaling: IL-1-beta AlphaLISA Primary Screen. activity change, % at 57.5 µM. THP-1 LPS/ATP IL-1B secretion, AlphaLISA, 16 h; stronger effect = lower value. 360,000 tested, 4.7% active. AID 743279, 2014; in the data active means activity change below about -50%; inconclusive means mostly about -30% to -49%
#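 THP-1 cells pretreated 1 hr with compounds (up to 57.5 uM final), then stimulated with LPS (250 ng/mL final) plus ATP (1.25 mM final); secreted IL-1B measured by AlphaLISA after 16 hr, decreased signal indicating inhibition.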
# * = called active by the depositor; ? = inconclusive; . = no result shown; [ ] = dose if it differs, or a comment. A selection: hits, their analogues and other compounds. The true share with any hit is near 18%. Unless noted, the call rests on the fitted dose curve; in most records, active means well fitted curve in the direction sought with a large enough effect; inconclusive means small, poorly fitted or top-dose-only effect, or another doubt; inactive means no such curve, though single readings can be large; an effect the other way counts as inactive or inconclusive. Unless noted, on the % scale 0 is the no-effect control and ±100 the full control effect.
SMILES,RORgamma inh,LDHA inh,TDP1 cell CPT,TDP1 cell noCPT,Gal4-VP16 FLuc,IL-1B inflam inh
Cn1c(=O)c2[nH]c(CNCc3ccccc3Cl)nc2n(C)c1=O,15%,4,3.7µM*,3.3µM*,-1%,-1
O=C(Nc1ccc(NC(=O)c2cc3ccccc3o2)cc1)c1ccccc1,.,-6,-27%,-25%,.,.
O=C(CSc1nc2ccccc2c(=O)n1-c1ccccc1)N1CCC1,26%,9,8%,0%,-2%,5
O=C(Nc1ccc(C(F)(F)F)cc1)c1cccnc1N1CCOCC1,2%,-6,-19%,?,1%,44
CCN(CC)C(=O)CN(C)C(=O)CCc1ccccc1,.,5,.,.,.,.
CCCNC(=O)CCc1c(C)n(CC)c2cc(-c3ccccc3OC)nn2c1=O,.,-1,.,.,.,.
CCc1ccc2[nH]c(=O)c(CN(Cc3cccnc3)Cc3nnnn3Cc3ccccc3)cc2c1,.,4,11µM*,20µM*,.,.
O=C(CSc1ncnc2scc(-c3ccccc3)c12)N1CCN(Cc2ccc3c(c2)OCO3)CC1,22µM*,4,?,13µM*,?,-25
COc1ccc(C2=C(C)C(=O)N(Cc3ccc(C(=O)Nc4cc(C)ccc4C)cc3)S2(=O)=O)cc1,.,-1,18µM*,10µM*,.,.
CN(CC(=O)Nc1cccc(F)c1)C(=O)Cc1csc(-c2ccccc2)n1,.,2,.,.,.,.
CCOc1ccc(C2c3c(-c4ccccc4)n[nH]c(=O)c3Nc3nnnn32)cc1 (configuration not stated),.,18,.,.,.,.
CCOc1ccccc1CN1CCNC(=O)C1CC(=O)N(C)Cc1nonc1C (configuration not stated),-1%,5,?,1%,-10%,-57*
O=C1NC(=S)NC1=Cc1ccc2c(c1)CCC2,.,4,16µM*,?,.,-9
Cc1ccc(/C=N/NC(=O)C2C(C=C(Cl)Cl)C2(C)C)cc1 (configuration not stated),.,-1,.,.,.,.
Cn1c(C=C(C#N)C#N)ccc1-c1ccc(Cl)cc1,.,9,.,.,.,.
CCOc1ccc(S(=O)(=O)NCCC(=O)N2CCN(c3ccc(OC)cc3)CC2)cc1,?,-5,?,21µM*,-3%,-4
CO[C@@H]1[C@@H](OC2OC(C)C(OC3CC(C)(O)C(OC(=O)CC(C)C)C(C)O3)C(N(C)C)C2O)[C@@H](CC=O)C[C@@H](C)C(=O)/C=C\C2O[C@H]2C[C@@H](C)OC(=O)C[C@H]1OC(C)=O (some centres not stated),23%,-5,5.6µM*,3.2µM*,-3%,.
Cc1ccc(C)c(-c2nnc(NC(=O)Cc3ccc(F)cc3)o2)c1,0.63µM*,1,12µM*,10µM*,0.56µM*,-11
CCOC(=O)[C@]12CCCC=C1N(CCC1=CCCCC1)C(=O)[C@H](CC(=O)NCc1ccc(OC)c(OC)c1)C2,.,0,15µM*,15µM*,.,-14
COc1ccc(CNC(=O)CSc2nccn(-c3ccc(F)c(F)c3)c2=O)cc1,.,-1,-6%,-18%,.,18
COc1ccccc1OCCC(=O)OCc1ccc(Cl)cc1,.,6,.,.,.,.
C=C1C(=O)O[C@@H]2[C@H]3O[C@]3(C)CCC=C(C)CC[C@@H]12,7.1µM*,.,3µM*,2.1µM*,?,.
COc1ccc(NC(=O)COc2nsnc2N2CCCCC2)cc1,21%,1,12µM*,18µM*,-10%,-10
CCCCN1C(=O)C2(CC(=O)Nc3[nH]ncc32)c2ccccc21 (configuration not stated),.,2,.,.,.,.
COc1ccc(Cl)cc1NC(=O)Cn1c(=O)n(Cc2ccco2)c(=O)c2cccnc21,.,-5,?,16µM*,.,.
SMILES,RORgamma inh,LDHA inh,TDP1 cell CPT,TDP1 cell noCPT,Gal4-VP16 FLuc,IL-1B inflam inh
N#Cc1ccc(C(=O)NC2CCSc3c(F)cccc32)cc1 (configuration not stated),.,11,.,.,.,.
COCCn1c(=O)[nH]c2cc(C(=O)NCCN3CCN(c4cccc(Cl)c4)CC3)ccc2c1=O,-1%,2,15µM*,3.3µM*,-5%,22
COc1cc(-c2nn3c(-c4ccccc4)nnc3s2)cc(OC)c1OC,-3%,-3,?,?,-2%,27
Oc1ccc(Br)cc1-c1nc2cnccn2c1NC1CCCCC1,13µM*,4,-19%,-25%,?,-70*
C=CCn1c(CNc2ccc(C)cc2)nnc1SCC(=O)N/N=C/c1ccc(O)cc1O,-31%,0,18µM*,?,3%,82
Cc1occc1-c1nc(-c2ccccn2)no1,13µM*,-1,-22%,?,?,1
Cc1[nH]c2ccccc2c1C(O)CN1CCC2(CC1)OCCO2 (configuration not stated),11%,-1,?,16µM*,4%,0
O=C(CCSc1nc(-c2ccco2)cc(C(F)(F)F)n1)N1CCN(c2ccccc2)CC1,1%,0,?,21µM*,7%,-2
CCOc1ccc(NC(=O)c2ccc3c(c2)NC(=O)CS3)cc1OC,.,5,.,.,.,.
CCCc1ccc(NC(=O)c2n[nH]c(=O)c3ccccc23)cc1,.,2,.,.,.,.
Cc1c(NC(=O)Nc2ccc(Cl)c(Cl)c2)sc2nc3n(c(=O)c12)CCC(C)CC3 (configuration not stated),.,-7,5.2µM*,8.2µM*,.,.
COc1ccccc1/C=C(\C#N)c1nc2ccccc2[nH]1,.,-5,.,.,.,.
c1ccc2nc(-c3nc4ccccc4[nH]3)ccc2c1,-29%[0.365 µM],1,?,5.2µM*,.,15
O=C(Nc1c(-c2ccc(F)cc2)nc2sccn12)c1cccc(S(=O)(=O)N2CCOCC2)c1,.,11,.,.,.,.
